Results on six sequences are retold here after PMC7862700, “An all-to-all approach to the identification of sequence-specific readers for epigenetic DNA modifications on cytosine”.

What all share (assay): DAPPL (digital affinity profiling via proximity ligation, sequencing); 10 mM Tris-HCl pH 7.5, 50 mM NaCl, 1 mM DTT, 4% glycerol, room temperature, 30 min; GST-TFs on glutathione beads, 16-mer random dsDNA library, 0.1% formaldehyde crosslink after washing; high values mean tight binding
In one assay the target is T1, FEV (Homo sapiens, UniProt Q99581 1-238).
T1 sequence: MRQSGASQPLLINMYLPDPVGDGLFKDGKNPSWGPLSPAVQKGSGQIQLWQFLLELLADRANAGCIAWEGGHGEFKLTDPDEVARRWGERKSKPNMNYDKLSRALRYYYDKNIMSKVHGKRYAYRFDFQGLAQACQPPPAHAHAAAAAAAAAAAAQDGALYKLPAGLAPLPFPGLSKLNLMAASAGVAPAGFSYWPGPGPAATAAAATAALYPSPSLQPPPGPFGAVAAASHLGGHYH
Conditions: protein: recombinant; tags: N-terminal GST; dsDNA, one strand shown. The essentials: (§1)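 Human transcription factors were made in yeast as GST fusions, captured on glutathione beads and barcoded with DNA. With a tag-only sample included, the pool was incubated with 200 nmole of a random double-stranded 16-mer DNA library in Tris/NaCl/DTT/glycerol buffer at room temperature for 30 min, then crosslinked with 0.1% formaldehyde after washing, ligated by proximity, amplified and sequenced. For binding signal, each hexamer's read frequency for a factor is divided by its frequency for the tag-only sample.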

Another assay deals with ETV5 (Homo sapiens, UniProt P41161 1-510). Conditions: protein: recombinant; tags: N-terminal GST; dsDNA, one strand shown. The essentials: as §1
Chain of ETV5 (P41161 whole entry): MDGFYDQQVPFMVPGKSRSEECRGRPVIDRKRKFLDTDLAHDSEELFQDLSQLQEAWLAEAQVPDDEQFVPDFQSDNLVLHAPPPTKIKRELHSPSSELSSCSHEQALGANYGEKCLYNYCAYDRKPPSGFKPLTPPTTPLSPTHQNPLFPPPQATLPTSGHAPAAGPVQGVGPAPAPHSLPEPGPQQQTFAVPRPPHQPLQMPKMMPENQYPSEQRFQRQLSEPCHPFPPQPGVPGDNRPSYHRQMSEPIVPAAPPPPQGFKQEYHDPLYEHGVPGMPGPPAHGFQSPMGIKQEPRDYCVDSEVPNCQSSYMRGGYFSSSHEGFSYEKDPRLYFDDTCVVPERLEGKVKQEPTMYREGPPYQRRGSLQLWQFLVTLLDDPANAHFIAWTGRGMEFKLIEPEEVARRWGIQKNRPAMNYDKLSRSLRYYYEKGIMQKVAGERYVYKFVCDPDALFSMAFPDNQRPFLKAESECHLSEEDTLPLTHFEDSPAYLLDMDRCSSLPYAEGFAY
A further assay deals with HSF1 (Homo sapiens, UniProt Q00613 1-529). As to conditions: protein: recombinant; tags: N-terminal GST; chain copies: 3; dsDNA, one strand shown. In outline: as §1
Chain of HSF1 (Q00613 whole entry): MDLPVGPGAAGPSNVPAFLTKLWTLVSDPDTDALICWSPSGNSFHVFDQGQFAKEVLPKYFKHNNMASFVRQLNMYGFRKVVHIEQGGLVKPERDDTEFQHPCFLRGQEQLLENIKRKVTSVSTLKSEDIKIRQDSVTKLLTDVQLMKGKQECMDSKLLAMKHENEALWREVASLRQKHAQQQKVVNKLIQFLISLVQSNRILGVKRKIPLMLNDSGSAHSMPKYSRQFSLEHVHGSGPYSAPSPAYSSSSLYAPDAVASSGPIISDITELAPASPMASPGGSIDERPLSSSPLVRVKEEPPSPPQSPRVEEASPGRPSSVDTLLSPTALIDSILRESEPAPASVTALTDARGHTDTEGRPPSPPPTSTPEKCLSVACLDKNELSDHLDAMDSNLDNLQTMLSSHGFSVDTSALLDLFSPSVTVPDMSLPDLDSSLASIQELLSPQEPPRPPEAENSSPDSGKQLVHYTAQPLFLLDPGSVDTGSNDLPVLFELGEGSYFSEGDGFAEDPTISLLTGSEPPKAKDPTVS
The next assay deals with T2, SPIC (Homo sapiens, UniProt Q8N5J4 1-248).
T2 sequence: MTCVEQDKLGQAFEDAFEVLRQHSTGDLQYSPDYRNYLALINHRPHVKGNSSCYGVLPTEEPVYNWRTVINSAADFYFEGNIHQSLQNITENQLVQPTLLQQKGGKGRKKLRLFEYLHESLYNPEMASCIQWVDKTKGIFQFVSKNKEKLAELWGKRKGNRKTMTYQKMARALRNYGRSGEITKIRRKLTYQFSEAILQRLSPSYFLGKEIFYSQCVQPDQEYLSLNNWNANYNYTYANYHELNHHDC
Conditions: protein: recombinant; tags: N-terminal GST; dsDNA, one strand shown. In outline:
as §1

Another assay concerns the target ELF4 (Homo sapiens, UniProt Q99607 1-663). As to conditions: protein: recombinant; tags: N-terminal GST; dsDNA, one strand shown. The essentials: as §1
The target of a further assay is T3, ELK4 (Homo sapiens, UniProt P28324-2 1-405).
T3 sequence: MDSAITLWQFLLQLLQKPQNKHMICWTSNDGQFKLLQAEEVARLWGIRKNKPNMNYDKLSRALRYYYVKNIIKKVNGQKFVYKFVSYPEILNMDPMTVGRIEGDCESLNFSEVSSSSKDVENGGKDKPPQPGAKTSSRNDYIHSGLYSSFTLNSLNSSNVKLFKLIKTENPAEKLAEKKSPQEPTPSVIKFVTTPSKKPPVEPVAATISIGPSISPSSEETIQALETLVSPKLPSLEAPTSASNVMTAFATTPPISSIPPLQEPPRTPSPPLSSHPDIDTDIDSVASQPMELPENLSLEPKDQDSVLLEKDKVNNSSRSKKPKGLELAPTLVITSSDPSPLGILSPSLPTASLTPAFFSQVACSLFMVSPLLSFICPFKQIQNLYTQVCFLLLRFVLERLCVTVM
As to conditions: protein: recombinant; tags: N-terminal GST; dsDNA, one strand shown. The essentials: as §1

The target in the next assay is T4, ETV2 (Homo sapiens, UniProt O00321 1-342).
T4 sequence: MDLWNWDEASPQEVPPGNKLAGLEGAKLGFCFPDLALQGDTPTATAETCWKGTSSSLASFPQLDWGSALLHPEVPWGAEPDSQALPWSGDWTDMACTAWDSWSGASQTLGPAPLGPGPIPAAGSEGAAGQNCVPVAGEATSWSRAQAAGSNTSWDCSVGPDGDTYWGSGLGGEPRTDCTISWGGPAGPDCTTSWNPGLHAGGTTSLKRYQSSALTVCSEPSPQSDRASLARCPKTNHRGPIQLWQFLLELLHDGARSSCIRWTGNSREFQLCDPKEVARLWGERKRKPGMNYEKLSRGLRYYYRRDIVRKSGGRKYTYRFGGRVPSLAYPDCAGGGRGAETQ
As to conditions: protein: recombinant; tags: N-terminal GST; dsDNA, one strand shown. In outline: as §1

The target in another assay is T5, ELF3 (Homo sapiens, UniProt P78545 1-371).
T5 sequence: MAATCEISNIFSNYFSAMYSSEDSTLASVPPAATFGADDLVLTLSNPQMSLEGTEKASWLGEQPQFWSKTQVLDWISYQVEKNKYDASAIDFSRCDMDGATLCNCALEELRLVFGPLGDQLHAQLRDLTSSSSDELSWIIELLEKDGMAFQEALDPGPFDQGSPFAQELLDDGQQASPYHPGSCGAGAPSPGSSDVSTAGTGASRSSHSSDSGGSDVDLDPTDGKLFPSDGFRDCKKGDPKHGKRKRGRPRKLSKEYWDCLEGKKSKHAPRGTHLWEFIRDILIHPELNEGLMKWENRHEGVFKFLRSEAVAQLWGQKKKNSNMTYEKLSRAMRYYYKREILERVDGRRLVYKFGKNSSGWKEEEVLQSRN
As to conditions: protein: recombinant; tags: N-terminal GST; dsDNA, one strand shown. In outline:
as §1

For the next assay, the target named is CRX (Homo sapiens, UniProt O43186 1-299). Conditions: protein: recombinant; tags: N-terminal GST; dsDNA, one strand shown. In outline: as §1
Chain of CRX (O43186 whole entry): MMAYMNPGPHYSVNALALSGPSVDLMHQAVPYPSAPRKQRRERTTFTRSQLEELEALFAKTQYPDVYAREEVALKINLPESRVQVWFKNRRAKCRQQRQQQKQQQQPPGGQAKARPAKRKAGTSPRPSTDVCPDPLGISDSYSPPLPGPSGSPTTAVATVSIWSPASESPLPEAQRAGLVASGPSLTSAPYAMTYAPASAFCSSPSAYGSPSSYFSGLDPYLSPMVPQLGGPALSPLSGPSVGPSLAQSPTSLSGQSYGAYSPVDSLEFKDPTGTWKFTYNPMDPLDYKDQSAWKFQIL
A further assay addresses ETV1 (Homo sapiens, UniProt P50549 1-477). As to conditions: protein: recombinant; tags: N-terminal GST; dsDNA, one strand shown. The essentials:
as §1

Chain of ELF4 (Q99607 whole entry): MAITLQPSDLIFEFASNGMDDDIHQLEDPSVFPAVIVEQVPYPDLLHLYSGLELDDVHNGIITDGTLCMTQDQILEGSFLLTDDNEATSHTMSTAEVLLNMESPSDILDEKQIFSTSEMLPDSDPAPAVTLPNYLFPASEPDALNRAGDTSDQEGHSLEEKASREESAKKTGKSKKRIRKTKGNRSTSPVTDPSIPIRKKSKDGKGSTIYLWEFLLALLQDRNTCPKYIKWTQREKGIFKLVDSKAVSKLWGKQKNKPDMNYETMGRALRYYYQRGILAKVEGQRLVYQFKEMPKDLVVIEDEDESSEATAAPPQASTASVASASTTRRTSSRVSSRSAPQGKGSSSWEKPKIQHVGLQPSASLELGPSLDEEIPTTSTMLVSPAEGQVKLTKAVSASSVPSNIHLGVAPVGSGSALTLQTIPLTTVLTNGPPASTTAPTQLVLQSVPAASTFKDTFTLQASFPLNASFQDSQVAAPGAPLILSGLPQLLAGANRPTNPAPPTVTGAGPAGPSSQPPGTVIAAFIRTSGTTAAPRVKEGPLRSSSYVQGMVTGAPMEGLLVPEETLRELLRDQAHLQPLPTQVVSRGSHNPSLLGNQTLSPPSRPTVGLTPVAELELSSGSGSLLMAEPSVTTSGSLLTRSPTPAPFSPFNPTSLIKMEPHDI
Chain of ETV1 (P50549 whole entry): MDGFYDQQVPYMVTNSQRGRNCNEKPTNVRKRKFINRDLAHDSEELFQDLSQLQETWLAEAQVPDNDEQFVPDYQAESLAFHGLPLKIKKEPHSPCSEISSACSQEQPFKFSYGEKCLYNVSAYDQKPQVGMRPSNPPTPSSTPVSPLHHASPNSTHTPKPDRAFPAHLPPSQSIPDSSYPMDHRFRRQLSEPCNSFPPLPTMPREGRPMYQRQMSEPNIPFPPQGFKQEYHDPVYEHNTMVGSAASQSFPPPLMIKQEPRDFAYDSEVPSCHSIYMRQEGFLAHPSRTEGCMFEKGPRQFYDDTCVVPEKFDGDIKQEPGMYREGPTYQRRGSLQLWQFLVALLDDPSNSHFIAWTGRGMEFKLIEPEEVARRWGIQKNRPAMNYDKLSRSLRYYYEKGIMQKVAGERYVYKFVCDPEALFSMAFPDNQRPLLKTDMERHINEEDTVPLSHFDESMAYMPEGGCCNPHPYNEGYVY

With ATCGAA, the binding signal with FEV was 1.08 fold enrichment (6-mer frequency, TF over GST control); with ETV5, 1.16 fold enrichment (6-mer frequency, TF over GST control); with HSF1, 1.87 fold enrichment (6-mer frequency, TF over GST control); in the assay with SPIC, 1.11 fold enrichment (6-mer frequency, TF over GST control); in the assay with ELF4, 1.14 fold enrichment (6-mer frequency, TF over GST control); with ELK4 it was 1.14 fold enrichment (6-mer frequency, TF over GST control). Also, the binding signal with ETV2 is 1.07 fold enrichment (6-mer frequency, TF over GST control); with ELF3, 1.07 fold enrichment (6-mer frequency, TF over GST control); in the assay with CRX, 1.31 fold enrichment (6-mer frequency, TF over GST control); with ETV1, 1.13 fold enrichment (6-mer frequency, TF over GST control).

CATTCT: the binding signal with FEV is 1.29 fold enrichment (6-mer frequency, TF over GST control); in the assay with ETV5 it was 1.28 fold enrichment (6-mer frequency, TF over GST control); with HSF1, 2.56 fold enrichment (6-mer frequency, TF over GST control); in the assay with SPIC, 1.31 fold enrichment (6-mer frequency, TF over GST control); with ELF4, 1.37 fold enrichment (6-mer frequency, TF over GST control); with ELK4, 1.36 fold enrichment (6-mer frequency, TF over GST control). In addition, the binding signal was 1.36 fold enrichment (6-mer frequency, TF over GST control) with ETV2; 1.22 fold enrichment (6-mer frequency, TF over GST control) with ELF3; 1.63 fold enrichment (6-mer frequency, TF over GST control) with CRX; 1.31 fold enrichment (6-mer frequency, TF over GST control) in the assay with ETV1.

With TCCGCT, the binding signal with FEV is 2.51 fold enrichment (6-mer frequency, TF over GST control); with ETV5, 2.37 fold enrichment (6-mer frequency, TF over GST control); in the assay with HSF1, 1.51 fold enrichment (6-mer frequency, TF over GST control); in the assay with SPIC, 2.63 fold enrichment (6-mer frequency, TF over GST control); with ELF4, 2.13 fold enrichment (6-mer frequency, TF over GST control); with ELK4 it was 2.01 fold enrichment (6-mer frequency, TF over GST control). In addition, the binding signal was 2.27 fold enrichment (6-mer frequency, TF over GST control) with ETV2; 2.15 fold enrichment (6-mer frequency, TF over GST control) with ELF3; 1.84 fold enrichment (6-mer frequency, TF over GST control) in the assay with CRX; 2.44 fold enrichment (6-mer frequency, TF over GST control) with ETV1.

For CCATAT, the binding signal is 1.24 fold enrichment (6-mer frequency, TF over GST control) with FEV; 1.24 fold enrichment (6-mer frequency, TF over GST control) with ETV5; 1.12 fold enrichment (6-mer frequency, TF over GST control) with HSF1; 1.31 fold enrichment (6-mer frequency, TF over GST control) with SPIC; 1.17 fold enrichment (6-mer frequency, TF over GST control) with ELF4; 1.13 fold enrichment (6-mer frequency, TF over GST control) with ELK4. Moreover, the binding signal with ETV2 was 1.29 fold enrichment (6-mer frequency, TF over GST control); with ELF3, 1.37 fold enrichment (6-mer frequency, TF over GST control); in the assay with CRX it was 1.09 fold enrichment (6-mer frequency, TF over GST control); with ETV1, 1.2 fold enrichment (6-mer frequency, TF over GST control).

In the case of CTTTCC, the binding signal is 2.15 fold enrichment (6-mer frequency, TF over GST control) with FEV; 2.04 fold enrichment (6-mer frequency, TF over GST control) in the assay with ETV5; 2.13 fold enrichment (6-mer frequency, TF over GST control) with HSF1; 1.82 fold enrichment (6-mer frequency, TF over GST control) in the assay with SPIC; 1.9 fold enrichment (6-mer frequency, TF over GST control) in the assay with ELF4; 1.94 fold enrichment (6-mer frequency, TF over GST control) with ELK4. Also, the binding signal with ETV2 was 2.11 fold enrichment (6-mer frequency, TF over GST control); with ELF3, 1.63 fold enrichment (6-mer frequency, TF over GST control); with CRX it was 1.54 fold enrichment (6-mer frequency, TF over GST control); with ETV1, 1.91 fold enrichment (6-mer frequency, TF over GST control).

With ATAATA, the binding signal is 1.17 fold enrichment (6-mer frequency, TF over GST control) with FEV; 1.18 fold enrichment (6-mer frequency, TF over GST control) with ETV5; 1.67 fold enrichment (6-mer frequency, TF over GST control) in the assay with HSF1; 1.21 fold enrichment (6-mer frequency, TF over GST control) in the assay with SPIC; 1.14 fold enrichment (6-mer frequency, TF over GST control) with ELF4; 1.14 fold enrichment (6-mer frequency, TF over GST control) with ELK4. The binding signal with ETV2 is 1.1 fold enrichment (6-mer frequency, TF over GST control); with ELF3, 1.15 fold enrichment (6-mer frequency, TF over GST control); with CRX, 2.14 fold enrichment (6-mer frequency, TF over GST control); with ETV1 it was 1.17 fold enrichment (6-mer frequency, TF over GST control).
